# Reference: the supplement of paper PMC3545927
# The list shows a part of the results. The hit rate among all sequences tested is not known here.
# Molecular target: furin, P09958
# Test: furin cleavage Z-score vs untreated control; higher = more cleavage, active = 3.5 or more, inactive = 1 or less, 8 variable residues between constant flanks
# Outline: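 Magnetic beads held 8-mer peptides by the N-terminus, each fused to a cDNA oligonucleotide, and purified furin was added for 7.5, 15 or 30 min. Released DNA was sequenced after PCR adapter tagging. The cleavage Z-score is the log count relative to furin-free reactions, lowess-adjusted and divided by median absolute deviation.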
# 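Note: purified furin at 1:10 enzyme:substrate in 50 mM HEPES pH 7.5.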
# Chain of furin, P09958 (P09958 whole entry): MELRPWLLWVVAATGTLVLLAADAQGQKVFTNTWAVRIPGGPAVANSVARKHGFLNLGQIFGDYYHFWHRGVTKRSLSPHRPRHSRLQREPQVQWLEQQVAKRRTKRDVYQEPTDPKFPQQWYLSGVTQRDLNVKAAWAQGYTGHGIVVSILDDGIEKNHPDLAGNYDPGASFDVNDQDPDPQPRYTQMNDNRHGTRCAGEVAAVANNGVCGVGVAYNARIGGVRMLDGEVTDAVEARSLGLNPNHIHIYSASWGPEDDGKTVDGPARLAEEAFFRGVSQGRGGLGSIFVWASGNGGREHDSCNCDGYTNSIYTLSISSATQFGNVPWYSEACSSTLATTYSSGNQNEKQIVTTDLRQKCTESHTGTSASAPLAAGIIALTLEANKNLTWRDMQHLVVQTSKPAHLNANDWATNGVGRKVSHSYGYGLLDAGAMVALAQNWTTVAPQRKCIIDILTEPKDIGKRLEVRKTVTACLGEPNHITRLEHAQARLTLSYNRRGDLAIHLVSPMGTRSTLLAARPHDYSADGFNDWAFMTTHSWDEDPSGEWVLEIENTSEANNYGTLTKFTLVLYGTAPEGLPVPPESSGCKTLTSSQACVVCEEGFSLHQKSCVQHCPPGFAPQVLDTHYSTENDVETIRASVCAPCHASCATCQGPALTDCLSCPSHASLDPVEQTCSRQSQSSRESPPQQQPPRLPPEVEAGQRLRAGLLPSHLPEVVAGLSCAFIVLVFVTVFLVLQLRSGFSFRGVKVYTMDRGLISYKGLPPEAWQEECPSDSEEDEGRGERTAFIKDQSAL
Sequence,furin cleavage Z-score (7.5 min),furin cleavage Z-score (15 min),furin cleavage Z-score (30 min)
CAEVVTSTWRAGNASASA [HC2253],0.989 (inactive),0.48 (inactive),1.66
CATTPASGSWAGNASASA [HC41],-0.916 (inactive),-1.61 (inactive),-1.23 (inactive)
CADDMEECSQAGNASASA [HC1811],0.222 (inactive),-0.945 (inactive),-0.707 (inactive)
CARRRRQAERAGNASASA [FS-2793],10.1 (active),11.9 (active),8.27 (active)
CARRRRKKARAGNASASA [FS-2790],1.33,1.06,0.0674 (inactive)
CARRRRDATRAGNASASA [FS-1970],13.2 (active),14.6 (active),10 (active)
CANAVAYYRGAGNASASA [HC867],-0.298 (inactive),0.148 (inactive),1.73
CARVRRNAKKAGNASASA [FS-1978],6.72 (active),5.97 (active),7.62 (active)
CAKRERNKRSAGNASASA [FS-1637],12.5 (active),14.4 (active),10.7 (active)
CAGPVRLKKKAGNASASA [FS-1527],-0.8 (inactive),-1.68 (inactive),-0.907 (inactive)
CARVRRNKRSAGNASASA [FS-1275],11.3 (active),10.9 (active),9.58 (active)
CARRRKSLKTAGNASASA [FS-2783],0.0718 (inactive),1.16,2.47
CARVRKSLKKAGNASASA [FS-2534],0.916 (inactive),3.69 (active),5.83 (active)
CARVRKSKGKAGNASASA [FS-1802],0.157 (inactive),-1.05 (inactive),0.116 (inactive)
CADSVIDCNTAGNASASA [HC885],0.968 (inactive),0.824 (inactive),1.02
CAASGVLTTSAGNASASA [HC1511],-1.03 (inactive),-0.000581 (inactive),-0.909 (inactive)
CAMEECSQHYAGNASASA [HC1769],0.65 (inactive),1.28,2.12
CAGVPPLRAWAGNASASA [HC1617],0.794 (inactive),0.986 (inactive),0.446 (inactive)
CARKPRDYTIAGNASASA [FS-2695],0.48 (inactive),0.851 (inactive),3.93 (active)
CARKPRPLDPAGNASASA [FS-2563],1.12,0.612 (inactive),0.941 (inactive)
CAVTPIDTTIAGNASASA [HC1436],-0.162 (inactive),-2.25 (inactive),-0.263 (inactive)
CARKPRDLELAGNASASA [FS-2038],8.14 (active),11 (active),10.9 (active)
CARKSRDMEIAGNASASA [FS-2980],0.641 (inactive),-0.334 (inactive),1.3

Sequence,furin cleavage Z-score (7.5 min),furin cleavage Z-score (15 min),furin cleavage Z-score (30 min)
CAQPEYDLELAGNASASA [HC1548],1.74,0.744 (inactive),0.874 (inactive)
CAAAVTSPLTAGNASASA [HC1058],0.302 (inactive),-1.38 (inactive),-0.302 (inactive)
CARNSTGLYHAGNASASA [HC258],0.587 (inactive),-0.804 (inactive),-0.846 (inactive)
CATTALVMAQAGNASASA [HC325],0.431 (inactive),-0.525 (inactive),-0.108 (inactive)
CAMETCSQHLAGNASASA [HC1718],-0.505 (inactive),1.16,2.25
CARLKRYHSQAGNASASA [FS-2156],1.21,-0.314 (inactive),1.6
CARLKRSRLKAGNASASA [FS-1741],3.6 (active),6.18 (active),7.33 (active)
CARLRKDQLKAGNASASA [FS-2432],-0.25 (inactive),0.106 (inactive),1.29
CARLKRNIGYAGNASASA [FS-1962],4.52 (active),7.71 (active),8.24 (active)
CARLKREIEKAGNASASA [FS-2431],9.68 (active),9.27 (active),9.19 (active)
CARLKRNQEKAGNASASA [FS-2707],-0.221 (inactive),0.44 (inactive),1.38
CARLGRIVDRAGNASASA [FS-1737],-0.217 (inactive),-0.37 (inactive),0.14 (inactive)
CARLGRSIDDAGNASASA [FS-2275],5.11 (active),6.98 (active),5.82 (active)
CARLRRPIGKAGNASASA [FS-3160],-0.962 (inactive),-0.579 (inactive),-1.27 (inactive)
CAIVPCHRPSAGNASASA [HC2304],0.422 (inactive),0.63 (inactive),0.055 (inactive)
CAGKSTKVPAAGNASASA [HC778],1.37,0.655 (inactive),-0.125 (inactive)
CAEMTTPCSGAGNASASA [HC1966],-0.105 (inactive),-0.176 (inactive),-0.555 (inactive)
CASSEANAEDAGNASASA [HC1365],-1.29 (inactive),-2.48 (inactive),-1.24 (inactive)
CAVAGALVAFAGNASASA [HC1090],1.08,-1.61 (inactive),-0.599 (inactive)
CARLTRSNSKAGNASASA [FS-1750],-0.152 (inactive),1.68,-1.49 (inactive)
CARLKRFSMVAGNASASA [FS-2705],1.5,0.596 (inactive),2.46
CARLKRSPDKAGNASASA [FS-2277],9.81 (active),12.1 (active),8.68 (active)
